# Results filed as inconclusive are left out. Activity calls are given as the source filed them. Unless noted, calls follow the shape of the dose curve; as a rule, active = well fitted curve in the direction sought with a large enough effect; inconclusive = small, poorly fitted or top-dose-only effect, or another doubt; inactive = no such curve, though single readings can be large; an effect the other way counts as inactive or inconclusive.
# Tests used:
# [1] = molecular target: Cytochrome P450 3A4 (Homo sapiens) (UniProt P08684); assay: qHTS Assay for Activators of Cytochrome P450 3A4 (AID 885); also: nearly all actives have a fitted effect of over 65% in size
# Summary of the method: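 Human CYP3A4 dealkylates Luciferin-PPXE to luciferin, which luciferase detection converts to light. Substrate was at its KM (25uM), buffer 200mM KPO4, reaction 60 min at RT.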
# [2] = Confirmation and Secondary Assay for Modulators of Hemoglobin Beta Chain Splicing at IVS2 654 locus (AID 910);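 also: HeLa cells stably carrying EGFP split by mutant beta-globin IVS2-654 intron; % of control where 0% means no effect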
# Summary of the method: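 HeLa cells stably expressing EGFP interrupted by β-globin IVS2-654 intron, seeded overnight in Opti-MEM/2% FCS, then treated 2 days at 37 °C. Restored splicing read as total peak GFP intensity per well by laser scanning cytometry (488 nm excitation, 500–520 nm emission); 500 nM antisense PNA as control.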
# [3] = qHTS Assay for Lipid Storage Modulators (AID 1519; calls by dose curve); conditions: Drosophila S3 cells, BODIPY lipid droplet/cell ratio, laser cytometry, cells loaded with oleic acid; for activity change, negative = inhibition: at 57.5 µM (top of the series)
# Summary of the method: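 Cells seeded at 5,000 per well were treated with compounds over a concentration series and loaded with oleic acid (400 uM, as added). Lipid droplet fluorescence (488 nm excitation, 500-530 nm channel) was read by laser-scanning cytometry and normalized to 20 uM Triacsin C.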
# [4] = molecular target: Lysosomal acid glucosylceramidase (Homo sapiens) (UniProt P04062); assay: Glucocerebrosidase-p2 (AID 348; in the data active = potency below about 10 µM; also: potency is read from the fitted curve at half-maximal effect); conditions: purified GBA, blue fluorogenic substrate, 40 min
# Summary of the method: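 Normal human glucocerebrosidase (0.2 nM) with blue fluorogenic substrate (80 uM final) in citrate/phosphate pH 5.9 with 10mM sodium taurocholate, 0.01% tween-20; 40 min RT, NaOH/glycine stop; fluorescence Ex 365/Em 440; AC50 from a titration from 0.6 nM upwards.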
# [5] = molecular target: Cytochrome P450 1A2 (Homo sapiens) (UniProt P05177); assay: p450-cyp1a2 (AID 410; calls by dose curve; also: potency is read from the fitted curve at half-maximal effect)
# Summary of the method: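 Luminescent demethylation readout: Luciferin-ME (100uM, equal to Km) turned over by 20nM CYP1A2 for 60 min at room temperature after NADPH regeneration addition, following 10 min compound preincubation. Normalization used 57 uM furafylline as full inhibition.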
# [6] = NFAT Signaling Pathway (AID 444; active = well fitted curve in either direction with a large enough effect, not every such curve was filed as active;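 also: carbachol stimulus at about its EC50 of 1 µM final; % is scaled to controls: 0 for no effect and ±100 for the full control effect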); conditions: Jurkat NFAT-bla M1, carbachol, beta-lactamase ratio, 5 h; at 7.69 µM (top of the series) unless noted
# Summary of the method: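 Jurkat cells with NFAT-driven β-lactamase reporter and co-expressed M1 receptor, stimulated with carbachol (final 1 uM, ~EC50), compound titration, 5 h at 37 °C. CCF4 loaded 1 h at RT; 460/530 nm ratio gave %activity and AC50.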
# [7] = Stat Signaling Pathway (AID 446; active = well fitted curve in either direction with a large enough effect, not every such curve was filed as active;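 also: ME-180 cervical cancer cells given 40 pM IL-6 alongside compound; SIE-controlled beta-lactamase reporter measured as 460/530 nm FRET emission ratio; % is scaled to controls: 0 for no effect and ±100 for the full control effect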); conditions: ME-180 SIE beta-lactamase reporter, IL-6 stimulated, 5 h; at 7.69 µM (top of the series) unless noted
# Summary of the method: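 Normalization used AC90 stimulation (300 pM IL-6) and AC90 inhibition (125 nM pan-JAK inhibitor at 40 pM IL-6). The underlying signal is SIE-driven beta-lactamase in ME-180 cells after 5 h IL-6 exposure with compound.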
# [8] = molecular target: Glucocorticoid receptor (Homo sapiens) (UniProt P04150); assay: GR-GFP Redistribution (AID 450;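 active = compounds whose dose series gives a full or clear partial fitted curve of increased nuclear translocation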; also: potency is read from the fitted curve at half-maximal effect); conditions: U2OS GR-GFP nuclear translocation, laser cytometry, 2 h
# [9] = molecular target: Glucocorticoid receptor (Homo sapiens) (UniProt P04150); assay: GR-EFC Redistribution (AID 451; calls by dose curve; also: potency is read from the fitted curve at half-maximal effect); conditions: CHO-K1 GR-EFC translocation, beta-gal luminescence, 2 h
# Summary of the method: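 CHO-K1 cells expressing nuclear EA and GR-ED fragments of b-gal; compounds titrated up to 46 uM final, 2 h at 37 C. GR nuclear translocation read as complemented b-gal luminescence after 1 h RT detection.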
# [10] = molecular target: Mitogen-activated protein kinase 10 (Mus musculus) (UniProt Q61831); assay: JNK3 AlphaScreen Assay (AID 530; active = well fitted curve in either direction with a large enough effect, not every such curve was filed as active;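 also: kinase came from lysate of stimulated human HepG2 cells; signal reports phosphorylation of biotinylated GST-cJun 1-79 at Ser73 with 10 µM ATP; % is scaled to controls: 0 for no effect and ±100 for the full control effect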)
# Summary of the method: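 Activity was read by AlphaScreen after JNK3-containing HepG2 lysate (cytokine pre-activated) phosphorylated biotinylated GST-cJun with 10 uM ATP at room temperature. Phospho-Ser73 cJun antibody with Protein-A acceptor beads provided detection.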
# [11] = molecular target: 3',5'-cyclic-AMP phosphodiesterase 4B (Homo sapiens) (UniProt Q07343); assay: qHTS Assay for Inhibitors of PDE-IV (AID 607; active = well fitted activation curve with a large enough effect in the main read-out, with a control signal flat, not every such curve was filed as active; also: % of control where 0% means no effect)
# Summary of the method: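 HEK293 ACTOne cells with CNG channel (1000/well), endogenous PDE4; membrane potential dye, compounds up to 22.9 uM final. Fluorescence Ex 535/Em 590; RO 20-1724 (100 uM final) as reference.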
# [12] = qHTS Assay for Identification of Small Molecule Agonists for Hypoxia Response Element Signaling Pathway (AID 914; active = well fitted activation curve with a large enough effect in the signal ratio, with a control signal flat, not every such curve was filed as active; the % refers to the signal ratio; also: potency is read from the fitted curve at half-maximal effect); conditions: ME-180 HRE-bla reporter, beta-lactamase ratio, CoCl2, 17 h; activation: stronger effect = higher value
# Summary of the method: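 A beta-lactamase reporter under hypoxia response element control in ME-180 cells served as the system. Compound titrations plus EC50 CoCl2 ran 17 h at 37 degrees Celsius; AC50 values were fitted from %Activity.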
# [13] = molecular target: Dual specificity protein kinase CLK4 (Homo sapiens) (UniProt Q9HAZ1); assay: qHTS Assay for Inhibitors of CDC-like Kinase 4 (ADP-FP Assay) (AID 1795); also: % is scaled to controls: 0 for no effect and ±100 for the full control effect; nearly all actives have a fitted effect of over 60% in size
# Summary of the method: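 Recombinant human Clk4 (6.25 nM) phosphorylated RS repeat peptide (100 uM) with 1 uM ATP in Tris pH 7.5/MgCl2/EGTA/DTT/Triton buffer for one hour. ADP was quantified by Transcreener competitive fluorescence polarization against an ADP calibration curve.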
# [14] = molecular target: Ubiquitin carboxyl-terminal hydrolase 1 (Homo sapiens) (UniProt O94782); assay: Inhibitors of USP1/UAF1: Pilot qHTS (AID 504865);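 also: rhodamine fluorescence freed from ubiquitin-rhodamine substrate followed over time; top concentration of the series differs between compounds; % is scaled to controls: 0 for no effect and ±100 for the full control effect; nearly all actives have a fitted effect of over 35% in size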
# Summary of the method: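 USP1/UAF1 complex (1nM) preincubated with compound 15 min at room temperature, then Ub-Rho substrate (150nM final) added. Fluorescence read kinetically at 480/540 nm, 6 reads every 60 seconds. Buffer: 50mM HEPES pH 7.8, 0.5mM EDTA, 0.1 mg/ml BSA, 1mM TCEP, 0.01% Tween-20.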
# [15] = AP1 Signaling Pathway (AID 357; active = well fitted curve in either direction with a large enough effect, not every such curve was filed as active;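 also: ME-180 reporter cells stimulated with EGF at its EC50 level; % is scaled to controls: 0 for no effect and ±100 for the full control effect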); conditions: ME-180 (cervical carcinoma) AP-1-bla reporter, EGF-induced, beta-lactamase ratio, 5 h; at 7.69 µM (top of the series) unless noted
# Summary of the method: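 AP-1-bla ME-180 cells, Opti-MEM + 0.5% dialyzed FBS, plated overnight 37 °C. Cpd titration + EC50 EGF, 5 h 37 °C. CCF4 2.5 h RT; ex 405, em 460/530 ratio → %activity, AC50.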
# [16] = molecular target: Cytochrome P450 3A4 (Homo sapiens) (UniProt P08684); assay: qHTS Assay for Inhibitors and Substrates of Cytochrome P450 3A4 (AID 884); also: nearly all actives have a fitted effect of over 50% in size; also: potency is read from the fitted curve at half-maximal effect
# Summary of the method: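 Luminescent readout of luciferin produced by CYP3A4 (20 nM) dealkylation of Luciferin-PPXE, 25 uM (its KM). NADPH-driven reaction ran 60 min at RT after 10 min compound preincubation; data scaled to 57 uM ketoconazole as 100% inhibition.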
# [17] = Confirmation and Secondary Assay for Modulators of Hemoglobin Beta Chain Splicing at IVS2 705 locus (AID 930);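 also: HeLa cells stably expressing the EGFP-705 splicing reporter; GFP fluorescence per well restored by corrected splicing of the IVS2-705 intron in EGFP; % of control where 0% means no effect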
# Summary of the method: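 Fluorescence gain (488 nm laser, 500-520 nm PMT) reflects restored correct splicing of a mutant IVS2-705 intron inside EGFP in stably transfected HeLa cells after 2-day compound treatment.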
# [18] = measured here: cell count channel max response
# [19] = measured here: lipid channel max response
# Chain of Ubiquitin carboxyl-terminal hydrolase 1 (Homo sapiens) (O94782 whole entry, looked up): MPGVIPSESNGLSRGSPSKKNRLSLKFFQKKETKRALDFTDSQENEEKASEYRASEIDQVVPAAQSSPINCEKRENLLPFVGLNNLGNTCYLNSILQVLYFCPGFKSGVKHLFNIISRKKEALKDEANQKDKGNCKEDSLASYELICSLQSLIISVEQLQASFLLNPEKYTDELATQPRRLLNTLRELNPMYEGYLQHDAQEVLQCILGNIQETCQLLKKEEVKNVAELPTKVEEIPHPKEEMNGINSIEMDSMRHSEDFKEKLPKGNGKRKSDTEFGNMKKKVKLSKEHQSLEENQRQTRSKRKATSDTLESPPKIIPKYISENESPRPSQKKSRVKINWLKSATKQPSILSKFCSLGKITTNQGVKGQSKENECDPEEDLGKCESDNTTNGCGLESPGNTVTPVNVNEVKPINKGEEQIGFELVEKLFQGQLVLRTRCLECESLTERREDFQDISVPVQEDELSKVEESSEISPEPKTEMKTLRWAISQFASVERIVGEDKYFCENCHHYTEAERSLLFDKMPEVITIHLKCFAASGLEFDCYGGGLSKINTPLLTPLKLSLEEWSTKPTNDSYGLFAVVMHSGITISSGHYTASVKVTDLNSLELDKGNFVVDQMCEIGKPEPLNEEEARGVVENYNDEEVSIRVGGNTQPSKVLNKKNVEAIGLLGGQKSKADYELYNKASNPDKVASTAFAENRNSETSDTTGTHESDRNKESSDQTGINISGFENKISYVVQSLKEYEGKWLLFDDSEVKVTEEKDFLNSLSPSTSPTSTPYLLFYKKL
# Chain of Cytochrome P450 3A4 (Homo sapiens) (P08684 whole entry, looked up): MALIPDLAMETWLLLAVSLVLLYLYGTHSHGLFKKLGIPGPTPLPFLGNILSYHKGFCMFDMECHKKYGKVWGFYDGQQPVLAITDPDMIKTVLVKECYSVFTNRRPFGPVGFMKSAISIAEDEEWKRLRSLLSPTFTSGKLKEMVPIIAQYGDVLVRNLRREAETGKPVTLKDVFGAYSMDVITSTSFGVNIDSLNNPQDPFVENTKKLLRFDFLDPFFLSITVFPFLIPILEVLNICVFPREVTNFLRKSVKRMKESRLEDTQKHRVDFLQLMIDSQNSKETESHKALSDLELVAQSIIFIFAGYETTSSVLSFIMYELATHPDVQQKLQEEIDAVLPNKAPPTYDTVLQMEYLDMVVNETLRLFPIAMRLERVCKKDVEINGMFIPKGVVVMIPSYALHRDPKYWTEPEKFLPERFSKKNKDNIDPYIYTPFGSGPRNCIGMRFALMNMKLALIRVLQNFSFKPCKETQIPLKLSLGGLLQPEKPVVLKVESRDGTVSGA
# Chain of Glucocorticoid receptor (Homo sapiens) (P04150 whole entry, looked up, the tested form may be a part): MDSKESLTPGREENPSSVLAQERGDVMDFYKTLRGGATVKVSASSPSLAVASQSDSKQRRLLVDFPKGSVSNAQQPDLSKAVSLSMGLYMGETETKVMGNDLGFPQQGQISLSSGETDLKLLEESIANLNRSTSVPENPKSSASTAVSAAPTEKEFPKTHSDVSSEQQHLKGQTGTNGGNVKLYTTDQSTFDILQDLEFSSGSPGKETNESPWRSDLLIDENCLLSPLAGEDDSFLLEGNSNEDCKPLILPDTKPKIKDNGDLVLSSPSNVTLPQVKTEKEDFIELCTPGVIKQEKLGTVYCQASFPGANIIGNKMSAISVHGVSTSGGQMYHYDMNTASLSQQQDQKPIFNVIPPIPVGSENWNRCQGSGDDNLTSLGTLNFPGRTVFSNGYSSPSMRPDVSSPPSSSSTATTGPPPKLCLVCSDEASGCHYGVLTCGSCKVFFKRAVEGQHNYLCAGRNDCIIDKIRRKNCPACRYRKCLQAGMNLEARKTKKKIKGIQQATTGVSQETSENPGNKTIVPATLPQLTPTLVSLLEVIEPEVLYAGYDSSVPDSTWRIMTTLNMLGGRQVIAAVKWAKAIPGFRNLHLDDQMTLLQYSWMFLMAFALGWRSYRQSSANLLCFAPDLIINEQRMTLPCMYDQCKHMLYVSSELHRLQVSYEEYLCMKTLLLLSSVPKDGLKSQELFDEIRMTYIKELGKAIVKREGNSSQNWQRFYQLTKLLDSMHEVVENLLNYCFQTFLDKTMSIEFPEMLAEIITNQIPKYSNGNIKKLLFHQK
# Chain of Lysosomal acid glucosylceramidase (Homo sapiens) (P04062 whole entry, looked up): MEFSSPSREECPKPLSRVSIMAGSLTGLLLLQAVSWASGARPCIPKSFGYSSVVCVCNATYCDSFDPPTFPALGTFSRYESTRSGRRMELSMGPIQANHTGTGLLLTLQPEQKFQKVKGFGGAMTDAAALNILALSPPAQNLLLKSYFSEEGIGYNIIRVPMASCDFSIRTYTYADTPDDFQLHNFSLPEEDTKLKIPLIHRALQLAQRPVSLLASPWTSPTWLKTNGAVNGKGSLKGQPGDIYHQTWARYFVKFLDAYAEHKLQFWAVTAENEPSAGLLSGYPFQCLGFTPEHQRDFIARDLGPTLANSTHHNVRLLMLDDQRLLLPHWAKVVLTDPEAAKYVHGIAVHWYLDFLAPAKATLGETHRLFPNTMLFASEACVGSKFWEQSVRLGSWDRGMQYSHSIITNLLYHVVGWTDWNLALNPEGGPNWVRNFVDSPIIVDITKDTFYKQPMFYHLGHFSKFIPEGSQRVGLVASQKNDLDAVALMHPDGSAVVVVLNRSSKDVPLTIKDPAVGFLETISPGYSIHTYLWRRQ
# Chain of Dual specificity protein kinase CLK4 (Homo sapiens) (Q9HAZ1 whole entry, looked up): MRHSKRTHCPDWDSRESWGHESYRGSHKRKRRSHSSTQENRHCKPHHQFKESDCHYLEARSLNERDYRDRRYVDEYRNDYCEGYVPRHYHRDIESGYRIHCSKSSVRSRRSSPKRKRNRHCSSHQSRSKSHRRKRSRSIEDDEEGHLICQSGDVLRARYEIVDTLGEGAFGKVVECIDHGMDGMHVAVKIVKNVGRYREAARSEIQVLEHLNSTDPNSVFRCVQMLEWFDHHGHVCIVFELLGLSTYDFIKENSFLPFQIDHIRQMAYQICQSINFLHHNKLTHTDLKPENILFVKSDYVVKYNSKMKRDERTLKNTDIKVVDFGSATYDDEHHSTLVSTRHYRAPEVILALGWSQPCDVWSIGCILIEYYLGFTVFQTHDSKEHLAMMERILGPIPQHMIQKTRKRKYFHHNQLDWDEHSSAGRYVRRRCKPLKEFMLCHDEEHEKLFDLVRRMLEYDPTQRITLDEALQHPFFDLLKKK
# Chain of Cytochrome P450 1A2 (Homo sapiens) (P05177 whole entry, looked up): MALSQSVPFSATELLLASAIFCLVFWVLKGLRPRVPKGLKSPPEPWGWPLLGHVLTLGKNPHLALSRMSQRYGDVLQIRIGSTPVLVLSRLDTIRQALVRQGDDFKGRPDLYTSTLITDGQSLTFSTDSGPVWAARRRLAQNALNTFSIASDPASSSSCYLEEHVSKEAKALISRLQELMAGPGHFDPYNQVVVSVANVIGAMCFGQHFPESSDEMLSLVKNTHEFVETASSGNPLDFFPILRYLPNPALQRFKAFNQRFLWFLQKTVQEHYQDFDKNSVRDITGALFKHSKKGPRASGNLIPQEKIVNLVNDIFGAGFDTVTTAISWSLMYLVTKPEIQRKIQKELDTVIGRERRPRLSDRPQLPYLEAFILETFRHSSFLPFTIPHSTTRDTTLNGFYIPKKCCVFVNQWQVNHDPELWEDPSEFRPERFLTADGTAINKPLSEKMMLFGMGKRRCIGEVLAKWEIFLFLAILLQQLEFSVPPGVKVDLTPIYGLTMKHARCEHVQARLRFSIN
# Chain of 3',5'-cyclic-AMP phosphodiesterase 4B (Homo sapiens) (Q07343 whole entry, looked up): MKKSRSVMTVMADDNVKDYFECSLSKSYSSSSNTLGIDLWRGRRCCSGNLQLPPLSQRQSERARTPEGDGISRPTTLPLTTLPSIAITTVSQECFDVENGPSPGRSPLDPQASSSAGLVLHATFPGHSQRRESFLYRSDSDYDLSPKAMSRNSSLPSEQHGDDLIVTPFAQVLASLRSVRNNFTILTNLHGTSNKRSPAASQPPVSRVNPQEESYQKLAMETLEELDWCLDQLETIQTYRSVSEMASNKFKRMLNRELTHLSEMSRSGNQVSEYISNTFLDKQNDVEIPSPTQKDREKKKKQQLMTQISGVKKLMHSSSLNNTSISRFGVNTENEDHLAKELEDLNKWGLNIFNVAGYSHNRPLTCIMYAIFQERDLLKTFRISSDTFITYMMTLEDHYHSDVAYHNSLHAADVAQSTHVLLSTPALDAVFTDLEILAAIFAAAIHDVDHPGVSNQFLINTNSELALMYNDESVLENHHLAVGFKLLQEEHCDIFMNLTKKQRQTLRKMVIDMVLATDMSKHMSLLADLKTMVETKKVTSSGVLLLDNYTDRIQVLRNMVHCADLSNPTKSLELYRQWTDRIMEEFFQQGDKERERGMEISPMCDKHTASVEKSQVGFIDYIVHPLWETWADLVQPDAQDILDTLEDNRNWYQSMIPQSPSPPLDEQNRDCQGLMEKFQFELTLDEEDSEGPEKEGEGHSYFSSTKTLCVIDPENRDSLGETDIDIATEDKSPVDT
smiles,measurement,setting,value
NC(Cc1c[nH]c2ccccc12)C(=O)O (stereo unspecified),Potency,[1],inactive
same,Potency,[2],inactive
same,"activity change, negative = inhibition",[3],9.94% (inactive)
same,max response,[3]; [18],25.9%
same,max response,[3]; [19],44.9%
COc1ncc2nc(-c3cccs3)c(=O)n(C)c2n1,Potency,[4],> 11.4 µM (inactive)
same,Potency,[5],2 µM (active)
same,"activity change, negative = inhibition",[6],8.87% (inactive)
same,"activity, negative = inhibition",[7],20.2% (inactive)
same,Potency,[8],> 46 µM (inactive)
same,Potency,[9],> 46 µM (inactive)
same,Potency,[10],inactive
same,Potency,[11],inactive
same,Potency,[1],inactive
same,Potency,[12],2.51 µM (active)
same,"activity change, negative = inhibition",[3],6% (inactive)
same,max response,[3]; [18],19.4%
same,max response,[3]; [19],24.1%
same,Potency,[13],inactive
same,Potency,[14],inactive
FC(F)(F)c1ccccc1-c1ccc2ncnc(NCc3cccs3)c2c1,Potency,[4],> 11.4 µM (inactive)
same,"activity change, negative = inhibition",[15],13.7% (inactive)
same,Potency,[5],7.94 µM (active)
same,"activity, negative = inhibition",[7],-16.1% (inactive)
same,Potency,[8],> 46 µM (inactive)
same,Potency,[9],> 46 µM (inactive)
same,Potency,[10],inactive
same,Potency,[16],5.01 µM (active)
same,Potency,[1],inactive
same,"activity change, negative = inhibition",[3],-3.1% (inactive)
same,max response,[3]; [18],9.21%
same,max response,[3]; [19],5.18%
same,Potency,[13],inactive
same,Potency,[14],inactive
COc1cc2c(cc1OC)C1Cc3ccc(OC)c(OC)c3CN1CC2 (stereo unspecified),Potency,[1],inactive
same,Potency,[2],inactive
same,"activity change, negative = inhibition",[3],8.32% (inactive)
same,max response,[3]; [18],12.8%
same,max response,[3]; [19],22.2%
COc1ccc2ccc(=O)oc2c1,Potency,[16],inactive
same,Potency,[2],inactive
same,outcome,[17],inactive
same,"activity change, negative = inhibition",[3],7.71% (inactive)
same,max response,[3]; [18],-2.86%
same,max response,[3]; [19],5.5%
same,Potency,[14],inactive
CC1(C)SC2C(NC(=O)Cc3ccccc3)C(=O)N2C1C(=O)O (stereo unspecified),Potency,[2],inactive
same,outcome,[17],inactive
same,"activity change, negative = inhibition",[3],5.55% (inactive)
same,max response,[3]; [18],11.4%
same,max response,[3]; [19],23.9%
same,Potency,[14],inactive
C=C[C@](C)(O)CCC=C(C)C,Potency,[16],inactive
same,Potency,[2],inactive
same,"activity change, negative = inhibition",[3],3.04% (inactive)
same,max response,[3]; [18],15.3%
same,max response,[3]; [19],20.7%
same,Potency,[14],inactive
O=c1ccc2ccc(O)cc2o1,Potency,[16],inactive
same,Potency,[2],inactive
same,outcome,[17],inactive
same,"activity change, negative = inhibition",[3],5.83% (inactive)
same,max response,[3]; [18],11.1%
same,max response,[3]; [19],19.2%
same,Potency,[14],inactive
C=C(C)[C@H]1CC=C(C)C(=O)C1,Potency,[10],inactive
same,Potency,[16],inactive
same,"activity change, negative = inhibition",[3],-4.73% (inactive)
same,max response,[3]; [18],-28%
same,max response,[3]; [19],-15.9%
same,Potency,[14],inactive
